Read-out in assay [1]: Intercellular Adhesion Molecule 1 (ICAM1), ICAM1 (gene 3383)
Nature of the assay: BSK_3C_ICAM1: BioMAP Diversity Plus: 3C Assay for Intercellular Adhesion Molecule 1 (ICAM1) Biomarker Activity (AID 2283003). The following applies: primary human endothelial cells (HUVEC); actives raise or lower the signal. The essentials: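 Primary human umbilical vein endothelial cells in the BioMAP 3C system were exposed to chemicals for 24 h, then ICAM-1 was quantified by ELISA. Activity was fitted bidirectionally against the DMSO negative control baseline.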

Assay [2] deals with human Retinoic Acid Receptor beta (RARb), RARB (gene 5915) (UniProt P10826). Description: ATG_RARb_TRANS: Attagene TRANS-FACTORIAL HepG2 Assay for human Retinoic Acid Receptor beta (AID 2283004; active means hit-call score of the fitted dose curve at least 0.9, where 1 is the maximum). In short, it runs like this:
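Induction of reporter mRNA from a chimeric RARb-Gal4 construct was measured by RT-PCR, FAM labelling, HpaI digestion and capillary electrophoresis. Measurements followed 24 h compound treatment of transiently transfected human HepG2 liver cells, with DMSO as baseline.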

Assay [3] addresses Retinoic acid receptor alpha (Homo sapiens) (UniProt P10276). Description: ATG_RARa_TRANS: Attagene TRANS-FACTORIAL HepG2 Assay for human Retinoic Acid Receptor alpha (RARa) (AID 2283005; active means hit-call score of the fitted dose curve at least 0.9, where 1 is the maximum). The essentials: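 Reporter transcripts, measured by RT-PCR with fluorescent labeling and capillary electrophoresis after 24 h dosing, reflect activity of an exogenous human RARa–GAL4 fusion in transiently transfected HepG2. Fitted for increase relative to DMSO.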

The nature of assay [4]: BSK_3C_Proliferation: Cell Proliferation Assessment in the BioMAP Diversity Plus: 3C Assay (AID 2283006).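 On AC50: potency may reflect either rise or fall in cell number versus DMSO.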 The following applies: primary human endothelial cells (HUVEC). In short, it runs like this:
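Human umbilical vein endothelial cells were grown sub-confluent and exposed to chemical for 48 h, then fixed with 10% TCA and stained with 0.1% sulforhodamine B; absorbance at 560 nm gave relative cell number, fitted bidirectionally against DMSO baseline.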

Assay [5] concerns the target Peroxisome proliferator-activated receptor gamma (Homo sapiens) (UniProt P37231). Description: ATG_PPARg_TRANS: Attagene TRANS-FACTORIAL HepG2 Assay for human Peroxisome Proliferator-activated Receptor-gamma (PPARg) (AID 2283007; active means hit-call score of the fitted dose curve at least 0.9, where 1 is the maximum). In short, it runs like this: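 HepG2 cells transiently transfected with multiplexed GAL4-UAS reporter units and exogenous chimeric NR-Gal4 proteins; reporter mRNA quantified after 24 h compound exposure by RT-PCR, fluorescent labelling, HpaI digestion and capillary electrophoresis; gain-of-signal fitted versus DMSO baseline.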

Assay [6] addresses Nuclear receptor subfamily 1 group I member 2 (Homo sapiens) (UniProt O75469). Description: ATG_PXR_TRANS: Attagene TRANS-FACTORIAL HepG2 Assay for human Pregnane X Receptor (PXR) (AID 2283008; active means hit-call score of the fitted dose curve at least 0.9, where 1 is the maximum). In short, it runs like this: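 Read-out is fluorescence of labelled reporter cDNA fragments separated by capillary electrophoresis after RT-PCR and HpaI digestion. Source: HepG2 cells carrying PXR-GAL4/UAS reporter constructs, treated 24 h; activity fitted upward relative to DMSO.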

Assay [7] concerns the target human Retinoic Acid Receptor gamma (RARg), RARG (gene 5916) (UniProt P13631). Description: ATG_RARg_TRANS: Attagene TRANS-FACTORIAL HepG2 Assay for human Retinoic Acid Receptor gamma (RARg) (AID 2283009; active means hit-call score of the fitted dose curve at least 0.9, where 1 is the maximum;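 on AC50: AC50 is for reporter induction above DMSO meaning RARg activation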). In short, it runs like this:
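HepG2 cells transiently transfected with multiplexed reporter units expressing chimeric RARg-GAL4 and GAL4-UAS-driven reporters; 24 h compound exposure. Reporter mRNA quantified by RT-PCR with fluorescent labelling and capillary electrophoresis; gain-of-signal fitted relative to DMSO baseline.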

Assay [8] concerns the target human RAR-related Orphan Receptor beta (RORb), RORB (gene 6096) (UniProt Q92753). Description: ATG_RORb_TRANS: Attagene TRANS-FACTORIAL HepG2 Assay for human RAR-related Orphan Receptor beta (RORb) (AID 2283010; active means hit-call score of the fitted dose curve at least 0.9, where 1 is the maximum). In short, it runs like this:
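HepG2 cells were transiently transfected with multiplexed GAL4-UAS reporter units expressing chimeric nuclear receptor–GAL4 proteins, then dosed for 24 h. Reporter mRNA was quantified by RT-PCR with fluorescent labelling and capillary electrophoresis; gain of signal was fitted relative to DMSO.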

The target of assay [9] is Retinoic acid receptor RXR-alpha (Homo sapiens) (UniProt P19793). Description: ATG_RXRa_TRANS: Attagene TRANS-FACTORIAL HepG2 Assay for human Retinoid X Receptor alpha (RXRa) (AID 2283012; active means hit-call score of the fitted dose curve at least 0.9, where 1 is the maximum). The essentials:
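HepG2 cells transiently transfected with multiplexed GAL4-UAS reporter units and chimeric NR-GAL4 fusions, dosed 24 h. Reporter mRNA measured by RT-PCR, FAM labelling, HpaI digestion and capillary electrophoresis; gain-of-signal fitted relative to DMSO baseline.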

Assay [10] deals with human Thyroid Receptor alpha (THRa1), THRA (gene 7067) (UniProt P10827). Nature of the assay: ATG_THRa1_TRANS: Attagene TRANS-FACTORIAL HepG2 Assay for human Thyroid Receptor alpha (THRa1) (AID 2283014; active means hit-call score of the fitted dose curve at least 0.9, where 1 is the maximum). The essentials:
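Transcripts from GAL4-UAS-driven reporters, measured after 24 h compound exposure by RT-PCR plus capillary electrophoresis of 6-FAM-labeled fragments, were fitted for gain of signal relative to DMSO. Cells: transiently transfected HepG2 expressing NR-Gal4 chimeras.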

Read-out in assay [11]: E-selectin (Homo sapiens) (UniProt P16581)
Description: BSK_3C_Eselectin: BioMAP Diversity Plus: 3C Assay for Eselectin Biomarker Activity (AID 2283015).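 On outcome: cell surface E-selectin protein quantified by ELISA 24 h after dosing.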 The following applies: primary human endothelial cells (HUVEC); actives raise or lower the signal. The essentials: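 E-selectin ELISA readout, fitted bidirectionally relative to DMSO, taken 24 h post-dosing in HUVEC cultures of the 3C system. Overt cytotoxicity tracked with sulforhodamine B staining of parallel wells.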

Read-out in assay [12]: Interleukin-1 alpha (IL1a), IL1A (gene 3552)
Description: BSK_BE3C_IL1a: BioMAP Diversity Plus: BE3C Assay for Interleukin-1 alpha (IL1a) Biomarker Activity (AID 2283016). The following applies: primary human bronchial epithelial cells; actives raise or lower the signal. In short, it runs like this: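 Human primary bronchial epithelial cells (BE3C system) were dosed with compound and IL-1a measured by ELISA 24 h later. Activity was fitted bidirectionally against DMSO baseline; cytotoxicity was tracked in parallel cultures by SRB total-protein staining.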

Read-out in assay [13]: Monocyte Chemoattractant Protein-1 (MCP1), CCL2 (gene 6347)
Nature of the assay: BSK_4H_MCP1: BioMAP Diversity Plus: 4H Assay for Monocyte Chemoattractant Protein-1 (MCP1) Biomarker Activity (AID 2283018). Conditions: primary human endothelial cells (HUVEC); actives raise or lower the signal. The essentials: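 Human umbilical vein endothelial cells (4H system) dosed with chemical; MCP-1 measured by ELISA 24 h after dosing. Bidirectional curve fitting against DMSO negative control as baseline; parallel SRB total-protein staining tracks overt cytotoxicity.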

Read-out in assay [14]: Human Leukocyte Antigen - DR isotype (HLADR), HLA-DRA (gene 3122)
Description: BSK_3C_HLADR: BioMAP Diversity Plus: 3C Assay for Human Leukocyte Antigen - DR isotype (HLADR) Biomarker Activity (AID 2283019).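 On outcome: ELISA of cell-surface HLA-DR on HUVEC 24 h after dosing.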 The following applies: primary human endothelial cells (HUVEC); actives raise or lower the signal. In short, it runs like this:
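Bidirectional fitting against DMSO was applied to the HLA-DR ELISA signal from human umbilical vein endothelial cells, 24 h post-dose. Cytotoxicity came from parallel SRB total-protein staining; 3C proliferation was counted by SRB at 48 h.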

Read-out in assay [15]: Interleukin-8 (IL8), CXCL8 (gene 3576)
Nature of the assay: BSK_3C_IL8: BioMAP Diversity Plus: 3C Assay for Interleukin-8 (IL8) Biomarker Activity (AID 2283020). Conditions: primary human endothelial cells (HUVEC); actives raise or lower the signal. The essentials:
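Primary human umbilical vein endothelial cells (3C system) were exposed to test chemical for 24 h, then IL-8 was quantified by ELISA. Responses were fitted bidirectionally against DMSO vehicle as baseline.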

Read-out in assay [16]: Monokine induced gamma interferon (MIG), CXCL9 (gene 4283)
Description: BSK_3C_MIG: BioMAP Diversity Plus: 3C Assay for Monokine induced gamma interferon (MIG) Biomarker Activity (AID 2283021).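 On AC50: MIG protein level measured by immunoassay in the treated endothelial cultures.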 The following applies: primary human endothelial cells (HUVEC); actives raise or lower the signal. The essentials: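 Primary human umbilical vein endothelial cells in the 3C system were exposed to chemical for 24 h, after which MIG was quantified by ELISA. Activity was fitted bidirectionally against DMSO as negative control and baseline.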

Read-out in assay [17]: Monocyte Chemoattractant Protein-1 (MCP1), CCL2 (gene 6347)
Description: BSK_3C_MCP1: BioMAP Diversity Plus: 3C Assay for Monocyte Chemoattractant Protein-1 (MCP1) Biomarker Activity (AID 2283017). Conditions: primary human endothelial cells (HUVEC); actives raise or lower the signal. In short, it runs like this: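 MCP-1 was measured by ELISA 24 h after dosing in primary HUVEC 3C cultures and fitted in both directions relative to DMSO; cytotoxicity was checked by SRB total-protein staining in parallel wells.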

Assay [18] addresses human RAR-related Orphan Receptor gamma (RORg), RORC (gene 6097) (UniProt P51449). Nature of the assay: ATG_RORg_TRANS: Attagene TRANS-FACTORIAL HepG2 Assay for human RAR-related Orphan Receptor gamma (RORg) (AID 2283011; active means hit-call score of the fitted dose curve at least 0.9, where 1 is the maximum). In short, it runs like this:
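Reporter transcripts from a transfected RORg-GAL4 chimera in HepG2 cells were quantified 24 h after dosing by RT-PCR, 6-FAM labelling, HpaI digestion and capillary electrophoresis; increases over DMSO baseline were fitted.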

Assay [19] concerns the target human Retinoid X Receptor beta (RXRb), RXRB (gene 6257) (UniProt P28702). Description: ATG_RXRb_TRANS: Attagene TRANS-FACTORIAL HepG2 Assay for human Retinoid X Receptor beta (RXRb) (AID 2283013; active means hit-call score of the fitted dose curve at least 0.9, where 1 is the maximum). The essentials:
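HepG2 cells transiently transfected with multiplexed reporter units driven by GAL4-UAS and exogenous chimeric NR-Gal4 proteins; treated 24 h. Reporter mRNA measured by RT-PCR, 6-FAM labelling and capillary electrophoresis; gain-of-signal fitted versus DMSO baseline.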

Assay [20] concerns the target human Vitamin D Receptor (VDR), VDR (gene 7421) (UniProt P11473). Nature of the assay: ATG_VDR_TRANS: Attagene TRANS-FACTORIAL HepG2 Assay for human Vitamin D Receptor (VDR) (AID 2283022; active means hit-call score of the fitted dose curve at least 0.9, where 1 is the maximum). The essentials: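 Transactivation by an exogenous VDR-Gal4 chimera in transiently transfected HepG2 cells was measured as reporter transcript level 24 hours after chemical treatment. RT-PCR products were analysed by capillary electrophoresis and fitted in the positive direction relative to DMSO.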

Molecules are shown by their SMILES. Inconclusive results are not listed. Active and inactive are the calls of the source. How the source made its calls, unless noted: active means hit-call score of the fitted dose curve at least 0.9, where 1 is the maximum; inactive means score below 0.9.

Sequence of Peroxisome proliferator-activated receptor gamma (Homo sapiens) (P37231 whole entry, looked up, the tested form may be a part): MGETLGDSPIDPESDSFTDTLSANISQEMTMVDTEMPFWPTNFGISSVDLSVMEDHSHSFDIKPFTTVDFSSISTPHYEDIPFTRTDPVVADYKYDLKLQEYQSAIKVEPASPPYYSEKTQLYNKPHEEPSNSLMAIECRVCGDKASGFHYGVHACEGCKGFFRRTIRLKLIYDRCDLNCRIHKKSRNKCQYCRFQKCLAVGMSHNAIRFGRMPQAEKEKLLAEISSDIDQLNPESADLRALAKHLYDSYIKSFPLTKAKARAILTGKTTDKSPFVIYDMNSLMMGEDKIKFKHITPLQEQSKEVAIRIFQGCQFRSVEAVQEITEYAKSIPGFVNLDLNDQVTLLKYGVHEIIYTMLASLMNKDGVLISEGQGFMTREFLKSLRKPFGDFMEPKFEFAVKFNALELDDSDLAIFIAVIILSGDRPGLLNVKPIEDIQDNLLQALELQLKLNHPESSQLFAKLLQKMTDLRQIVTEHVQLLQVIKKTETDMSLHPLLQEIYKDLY
Sequence of human Retinoic Acid Receptor gamma (RARg), RARG (gene 5916) (P13631 whole entry, looked up, the tested form may be a part): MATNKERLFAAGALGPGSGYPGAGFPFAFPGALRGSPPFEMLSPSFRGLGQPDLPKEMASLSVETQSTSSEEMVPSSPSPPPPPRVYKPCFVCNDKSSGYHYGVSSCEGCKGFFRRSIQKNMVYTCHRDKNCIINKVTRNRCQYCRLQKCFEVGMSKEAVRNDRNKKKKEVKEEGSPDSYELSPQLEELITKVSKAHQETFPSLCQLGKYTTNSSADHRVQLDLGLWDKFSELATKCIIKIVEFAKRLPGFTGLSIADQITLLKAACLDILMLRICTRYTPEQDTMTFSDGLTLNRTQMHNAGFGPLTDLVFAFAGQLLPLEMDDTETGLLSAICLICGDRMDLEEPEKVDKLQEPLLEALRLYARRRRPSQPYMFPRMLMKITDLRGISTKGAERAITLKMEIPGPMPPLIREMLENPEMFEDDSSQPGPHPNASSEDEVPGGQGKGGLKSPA
Sequence of Nuclear receptor subfamily 1 group I member 2 (Homo sapiens) (O75469 whole entry, looked up, the tested form may be a part): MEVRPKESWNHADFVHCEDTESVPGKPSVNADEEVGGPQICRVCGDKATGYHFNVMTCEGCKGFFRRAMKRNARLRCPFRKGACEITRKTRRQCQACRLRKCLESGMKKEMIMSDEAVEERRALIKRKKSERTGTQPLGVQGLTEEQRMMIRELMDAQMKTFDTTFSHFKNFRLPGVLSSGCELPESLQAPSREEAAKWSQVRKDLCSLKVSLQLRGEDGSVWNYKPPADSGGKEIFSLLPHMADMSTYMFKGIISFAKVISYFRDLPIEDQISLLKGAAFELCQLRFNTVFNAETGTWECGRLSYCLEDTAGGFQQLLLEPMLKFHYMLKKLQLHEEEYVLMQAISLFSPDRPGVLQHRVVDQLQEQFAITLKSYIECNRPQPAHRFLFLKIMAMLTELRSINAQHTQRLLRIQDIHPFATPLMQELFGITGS
Sequence of E-selectin (Homo sapiens) (P16581 whole entry, looked up): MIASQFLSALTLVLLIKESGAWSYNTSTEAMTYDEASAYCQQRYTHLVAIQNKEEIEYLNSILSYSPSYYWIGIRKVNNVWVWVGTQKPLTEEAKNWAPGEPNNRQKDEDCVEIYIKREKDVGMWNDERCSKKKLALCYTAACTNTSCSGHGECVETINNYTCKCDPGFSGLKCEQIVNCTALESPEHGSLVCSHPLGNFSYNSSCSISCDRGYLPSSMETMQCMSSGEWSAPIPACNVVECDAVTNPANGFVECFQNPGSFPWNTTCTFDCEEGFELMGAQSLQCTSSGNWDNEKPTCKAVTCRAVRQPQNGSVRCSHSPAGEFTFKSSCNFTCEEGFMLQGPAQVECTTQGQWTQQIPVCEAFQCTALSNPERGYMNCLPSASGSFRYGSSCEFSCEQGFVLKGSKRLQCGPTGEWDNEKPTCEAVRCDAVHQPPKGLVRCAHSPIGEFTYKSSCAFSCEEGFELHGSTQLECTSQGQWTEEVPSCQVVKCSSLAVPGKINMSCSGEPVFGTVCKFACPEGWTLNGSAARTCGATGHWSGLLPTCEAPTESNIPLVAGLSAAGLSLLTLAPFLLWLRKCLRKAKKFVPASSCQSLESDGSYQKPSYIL
Sequence of human RAR-related Orphan Receptor beta (RORb), RORB (gene 6096) (Q92753 whole entry, looked up, the tested form may be a part): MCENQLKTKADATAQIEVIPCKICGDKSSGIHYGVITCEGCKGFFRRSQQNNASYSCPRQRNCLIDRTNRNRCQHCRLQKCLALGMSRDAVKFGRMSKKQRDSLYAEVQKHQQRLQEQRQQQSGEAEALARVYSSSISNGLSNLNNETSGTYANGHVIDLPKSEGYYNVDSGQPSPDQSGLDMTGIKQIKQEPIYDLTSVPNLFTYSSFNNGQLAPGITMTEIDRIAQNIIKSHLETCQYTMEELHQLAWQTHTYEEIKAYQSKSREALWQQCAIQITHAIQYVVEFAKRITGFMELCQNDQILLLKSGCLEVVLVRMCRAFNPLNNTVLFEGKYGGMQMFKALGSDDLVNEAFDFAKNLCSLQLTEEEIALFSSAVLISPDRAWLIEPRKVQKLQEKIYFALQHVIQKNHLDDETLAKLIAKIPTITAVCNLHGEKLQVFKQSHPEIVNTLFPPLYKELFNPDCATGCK
Sequence of Retinoic acid receptor alpha (Homo sapiens) (P10276 whole entry, looked up, the tested form may be a part): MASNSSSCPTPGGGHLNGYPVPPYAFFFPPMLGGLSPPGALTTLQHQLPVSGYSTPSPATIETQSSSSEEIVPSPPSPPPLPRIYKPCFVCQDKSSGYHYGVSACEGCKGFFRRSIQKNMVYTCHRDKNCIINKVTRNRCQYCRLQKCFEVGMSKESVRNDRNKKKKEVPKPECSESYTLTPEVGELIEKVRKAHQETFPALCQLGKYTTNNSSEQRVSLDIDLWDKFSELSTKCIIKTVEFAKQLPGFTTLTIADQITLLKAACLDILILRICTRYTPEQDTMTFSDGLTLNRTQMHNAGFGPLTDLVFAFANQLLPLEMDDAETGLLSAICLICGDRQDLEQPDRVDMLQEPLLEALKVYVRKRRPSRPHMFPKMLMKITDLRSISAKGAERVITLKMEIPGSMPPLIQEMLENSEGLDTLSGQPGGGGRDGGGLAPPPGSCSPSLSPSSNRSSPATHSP
Sequence of Retinoic acid receptor RXR-alpha (Homo sapiens) (P19793 whole entry, looked up, the tested form may be a part): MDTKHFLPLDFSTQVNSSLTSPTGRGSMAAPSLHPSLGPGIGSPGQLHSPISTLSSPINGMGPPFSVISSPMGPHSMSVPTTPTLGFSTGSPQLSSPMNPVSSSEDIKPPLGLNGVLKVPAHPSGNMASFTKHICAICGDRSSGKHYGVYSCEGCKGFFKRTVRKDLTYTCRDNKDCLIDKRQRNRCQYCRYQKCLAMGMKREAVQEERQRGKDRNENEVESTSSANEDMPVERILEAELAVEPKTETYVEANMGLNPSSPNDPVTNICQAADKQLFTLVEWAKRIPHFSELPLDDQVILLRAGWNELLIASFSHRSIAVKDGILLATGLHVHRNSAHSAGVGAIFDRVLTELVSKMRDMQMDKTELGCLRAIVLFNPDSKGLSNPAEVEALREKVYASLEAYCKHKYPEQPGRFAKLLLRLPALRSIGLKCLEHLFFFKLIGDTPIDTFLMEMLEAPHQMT
Sequence of human Retinoid X Receptor beta (RXRb), RXRB (gene 6257) (P28702 whole entry, looked up, the tested form may be a part): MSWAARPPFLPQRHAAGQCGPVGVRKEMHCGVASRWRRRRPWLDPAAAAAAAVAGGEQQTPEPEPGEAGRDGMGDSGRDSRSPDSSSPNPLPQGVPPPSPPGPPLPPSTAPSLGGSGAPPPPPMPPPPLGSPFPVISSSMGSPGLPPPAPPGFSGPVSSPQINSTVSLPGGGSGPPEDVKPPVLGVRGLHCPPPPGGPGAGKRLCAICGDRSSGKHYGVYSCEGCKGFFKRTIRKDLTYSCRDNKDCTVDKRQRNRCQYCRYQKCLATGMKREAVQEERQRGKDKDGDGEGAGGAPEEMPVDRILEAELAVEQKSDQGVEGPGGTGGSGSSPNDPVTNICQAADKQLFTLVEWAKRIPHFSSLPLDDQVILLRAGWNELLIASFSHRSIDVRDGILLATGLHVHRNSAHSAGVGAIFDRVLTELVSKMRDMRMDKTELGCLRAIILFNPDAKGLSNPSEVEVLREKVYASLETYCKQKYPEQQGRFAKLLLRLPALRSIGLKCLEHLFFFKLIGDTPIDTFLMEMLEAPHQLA
Sequence of human Thyroid Receptor alpha (THRa1), THRA (gene 7067) (P10827 whole entry, looked up, the tested form may be a part): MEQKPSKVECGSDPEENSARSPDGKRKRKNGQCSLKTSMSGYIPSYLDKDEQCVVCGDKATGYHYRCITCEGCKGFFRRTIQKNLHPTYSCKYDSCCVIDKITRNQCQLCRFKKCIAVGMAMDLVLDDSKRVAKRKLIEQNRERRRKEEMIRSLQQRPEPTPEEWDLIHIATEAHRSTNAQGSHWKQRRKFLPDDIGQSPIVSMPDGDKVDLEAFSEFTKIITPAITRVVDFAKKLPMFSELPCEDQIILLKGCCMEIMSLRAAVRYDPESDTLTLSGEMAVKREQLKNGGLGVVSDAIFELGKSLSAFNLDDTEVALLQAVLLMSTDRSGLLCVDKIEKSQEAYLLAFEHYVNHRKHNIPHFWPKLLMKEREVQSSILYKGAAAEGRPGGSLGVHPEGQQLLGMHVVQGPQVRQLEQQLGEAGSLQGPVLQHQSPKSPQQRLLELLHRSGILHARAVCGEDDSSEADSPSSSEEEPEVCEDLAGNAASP
Sequence of human Retinoic Acid Receptor beta (RARb), RARB (gene 5915) (P10826 whole entry, looked up, the tested form may be a part): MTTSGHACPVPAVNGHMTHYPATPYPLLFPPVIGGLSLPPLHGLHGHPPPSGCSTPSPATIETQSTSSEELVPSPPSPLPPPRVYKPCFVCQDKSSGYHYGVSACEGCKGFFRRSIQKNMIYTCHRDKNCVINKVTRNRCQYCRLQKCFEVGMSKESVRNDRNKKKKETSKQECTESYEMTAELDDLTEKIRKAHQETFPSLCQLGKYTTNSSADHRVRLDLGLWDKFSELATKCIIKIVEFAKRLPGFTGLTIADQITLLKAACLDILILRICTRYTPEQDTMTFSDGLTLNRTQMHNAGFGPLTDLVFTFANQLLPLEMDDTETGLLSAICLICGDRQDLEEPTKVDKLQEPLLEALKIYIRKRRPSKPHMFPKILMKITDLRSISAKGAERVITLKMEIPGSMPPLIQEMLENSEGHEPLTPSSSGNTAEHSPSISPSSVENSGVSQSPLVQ

As for `Cc1ccc2nc3sc(=O)sc3nc2c1`, the half-maximal activity concentration (AC50) in assay [1] is 7.74 µM (active); in assay [4] it was 7.3 µM (active); in assay [5], 2 µM (active); in [6], 6.31 µM (active); in [7], 17.7 µM (active); in assay [10] it was 6.55 µM (active). Besides, the half-maximal activity concentration (AC50) in [11] is 8.99 µM (active); in [13], 5 µM (active); in assay [14] it was 5.97 µM (active); in assay [15], 5 µM (active); in [16] it was 8.57 µM (active). For the same compound, the compound was classed as inactive in assay [2], in [3], in assay [8], in [9] and in [12].

On to `C=CC(Cl)CCl` (centres undefined), for which the outcome in assay [1], in [3], in [4], in [5], in assay [7] and in [8] was inactive. The compound was classed as inactive in [9], in assay [11], in assay [17], in [13], in assay [14] and in assay [16]. The figures for the half-maximal activity concentration (AC50) in assay [6] and in assay [12] were 27.2 µM (active) and 0.14 µM (active), respectively.

On to `CC(C)=CC1C(C(=O)OCc2cccc(Oc3ccccc3)c2)C1(C)C` (centres undefined), for which the outcome in assay [1], in assay [2], in [3], in assay [8], in assay [18] and in assay [19] was inactive. The result in assay [12], in assay [15] and in assay [16] was inactive. In addition, the AC50 in assay [4] is 20 µM (active); in assay [6], 9.55 µM (active); in assay [11], 2.62 µM (active); in [13], 20 µM (active); in assay [14], 20 µM (active).

For `CCCCCCCCCCCCN(C)C`, the outcome in assay [1], in assay [4], in [5], in [6], in [7] and in assay [9] was inactive. For the same compound, the call in [19], in assay [10], in assay [11], in [12], in assay [13] and in [14] was inactive. Besides, the result in [15], in assay [16] and in [20] was inactive.

(Values after PubChem BioAssay (EPA / NIEHS).)
